The list is not random: actives were taken first. Their share in the collection is about 2.1%.
FUS suppressor: rescues growth of FUS-expressing yeast. Potency, µM (titrated, usually from 76.6 µM), usual class: activators. S. cerevisiae FUS-expressing, growth rescue, OD600, 24 h. 0.24% of 390,000 active;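 note: plate controls were DMSO vehicle for no effect and reference control for full effect; nearly all actives have a fitted effect of over 55% in size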
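FUS-expressing yeast, raffinose-pregrown, induced in 2% galactose minimal medium at OD 0.005; compounds in a dilution series, 24hr at 30C. Growth restoration read as absorbance at 600 nm. CP55940 positive control, DMSO negative.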
aSyn rescue: inhibitors of alpha-synuclein toxicity in yeast; Yeast expressing alpha-synuclein, growth rescue, BacTiter-Glo, 24 h; Potency, µM (highest dose often 46.1 µM), inactives show at the highest dose growth rescue (activation), most hits filed as activators; 0.14% of 370,000 active; note: % of control where 0% means no effect; nearly all actives have a fitted effect of over 65% in size
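Rescue of yeast growth: cells expressing toxic alpha-synuclein, induced in galactose at OD600 0.02, incubated with compound 24 h at 30 C. ATP luminescence quantified growth; inhibitors of toxicity appear as activators.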
Abeta rescue: restores growth of yeast expressing A-beta42 peptide; Potency, µM (doses to about 46.1 µM), usual class: activators; 0.063% of 410,000 active; yeast expressing A-beta42, growth rescue, OD600, 48 h; response scale: 0% DMSO, 100% iron-clioquinol control; note: nearly all actives have a fitted effect of over 55% in size
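Growth rescue measured by 600 nm absorbance after 48 h yeast culture at 30 C with compound. Values normalized between DMSO and an equimolar ferric chloride plus clioquinol control.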
TDP43 rescue: rescues yeast growth from TDP-43 toxicity. TDP-43 expressing yeast growth rescue, BacTiter-Glo, 24 h. Potency, µM (series often up to 46.1 µM), inactives show at the highest dose growth rescue (activation), most hits filed as activators. 1.8% of 410,000 active; note: % of control where 0% means no effect; nearly all actives have a fitted effect of over 50% in size
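Luminescence from BacTiter-Glo reports growth of TDP-43-expressing yeast after 24 hr at 30 deg C with compound. Cells were raffinose-pregrown to mid-log, then seeded in galactose medium at OD600=0.02.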
The depositor's hits bear a star; i = inactive; ? = inconclusive; . = not tested or not shown; [ ] = dose if it differs, or a comment. Calls come from the whole dose curve; as a rule, active = well fitted curve in the direction sought with a large enough effect; inconclusive = small, poorly fitted or top-dose-only effect, or another doubt; inactive = no such curve, though single readings can be large; an effect the other way counts as inactive or inconclusive. Potency is the fitted concentration of half-maximal effect.

SMILES	FUS suppressor	aSyn rescue	Abeta rescue	TDP43 rescue
O=C(N/N=C/C=C/c1ccccc1)NC1CCCCC1	i	?	?	18µM*
COc1ccc(-c2cccc(NS(=O)(=O)c3cc(C(F)(F)F)ccc3Cl)c2)nn1	i	.	i	6%
CCN(CC)CCNC(=O)Nc1ccc2c(c1)N(Cc1ccccc1)C(=O)c1ccccc1S2	i	.	i	6%
CCOC(=O)N/N=C/c1ccc(C)o1	i	1%	i	-9%
COc1cc(C=O)ccc1OCc1ccccc1Br	.	-19%	i	11µM*
CCCNC(=O)CNC(=S)N(Cc1ccccc1F)C1CCCCC1	i	13%	i	?
CC(C)(C)C(c1nc2ccccc2[nH]1)n1c(-c2cc(Cl)cc(Cl)c2)nc2ccccc21 (stereo unspecified)	i	-8%	?	35µM*
O=C(c1ccc2nc(N3CCOCC3)sc2c1)N1CCC(Cc2ccccc2)CC1	?	5%	i	25µM*
CCc1ccc(NC(=O)c2cc(C)nn2-c2ccccc2)cc1	i	-1%	i	16µM*
CC(=O)c1cccc(OCC(=O)Nc2ccccc2N2CCOCC2)c1	i	0%	i	22µM*
Cc1ccccc1CS(=O)(=O)Cc1ccc(C(=O)Nc2ccc(F)cc2F)o1	i	.	.	.
O=C(OC12CCCN(C1)/C(=C/c1ccncc1)C2)c1ccc(Cl)cc1 (stereo unspecified)	i	.	.	.
O=C(Oc1ccc(Cl)c2cccnc12)c1cccc([N+](=O)[O-])c1	.	2%	i	9%
CCOc1ccc(NC(=O)CN2C(=O)C3(SCC(=O)N3c3ccc(F)cc3)c3ccccc32)cc1 (stereo unspecified)	i	2%	i	13%
Cc1ccc2c(c1)-c1cc(C)nn1C(c1sccc1C)N2 (stereo unspecified)	i	-16%	i	?
Cc1nnc(C)n1N=Cc1ccc(O)cc1O	i	.	.	.
CC(C)C(C(=O)Nc1ccccc1)N1C(=O)c2ccccc2C1=O (stereo unspecified)	i	8%	i	16µM*
CN(CCc1ccccn1)C(=O)c1ccc(Sc2ccccc2Cl)c([N+](=O)[O-])c1	i	.	.	.
Clc1ccc(-c2nnc(C3CCCCC3)o2)cc1	i	-3%	i	11µM*
O=S(=O)(Nc1cccc(C(F)(F)F)c1)c1ccc(-c2cnc(C3CC3)o2)cc1	i	.	i	25µM*
Cc1ccc(-c2c(C(=O)N3CCN(c4cccc(C)c4)C(C)C3)oc(=O)c3ccccc23)cc1 (stereo unspecified)	i	.	i	14µM*
Cc1ccccc1CN1CCCCC(NC(=O)Cc2cccs2)C1=O (stereo unspecified)	i	.	.	.
COc1ccc(-c2nc3ccc(Br)cn3c2Cc2cccc(F)c2)cc1OC	i	26%	i	14µM*
COc1ccc([N+](=O)[O-])c(C=CC(=O)c2ccccn2)c1	i	20µM*	i	2.8µM*
CN(CCOC(=O)c1occ2ccccc12)C1CN(Cc2cn(Cc3ccccc3Cl)nn2)S(=O)(=O)C1 (stereo unspecified)	i	.	.	.
SMILES	FUS suppressor	aSyn rescue	Abeta rescue	TDP43 rescue
Cc1ccc(N2CCN(C(=O)c3cn(C)c4ccc(S(=O)(=O)N5CCCC5)cc4c3=O)CC2C)cc1 (stereo unspecified)	i	.	i	16%
CCOc1cc2c(c3c1C(c1ccccc1)N(S(=O)(=O)c1ccc(C)cc1)C3)C(=O)C=CC2=O (stereo unspecified)	i	-3%	i	13µM*
Cc1ccc(-c2nc(N)sc2-c2ccccc2)cc1C	.	-21%	i	16µM*
COc1cc(C)ccc1OCCSc1nc2ccc(NC(C)=O)cc2s1	i	.	i	13%
Cc1cc(C)c(S(=O)(=O)NCCc2sc3nc(-c4ccc(F)cc4)nn3c2C)c(C)c1	i	.	?	20µM*
O=C(c1cc(-c2ccccc2O)on1)N1CCc2ccccc2C1	i	1%	i	20%
CCNc1nc(C#N)nc(N2CCOCC2)n1	.	-2%	.	.
CCOC(=O)Cc1c(-c2cccc(Cl)c2)nc2c3ccccc3ccn12	i	1%	i	13µM*
CC(=O)N(O)c1ccc(C=Cc2ccccc2)cc1	i	2%	i	14µM*
CN(Cc1ccccc1)C(=O)c1ccc(Cl)c([N+](=O)[O-])c1	i	2%	i	-31%
Cc1cc(-c2nnc3n2N=C(c2ccccc2Br)CS3)n[nH]1	i	-1%	?	1%
COc1ccc(CNC(=O)CCc2c(C)nn(-c3ccc(N4CCCCC4)nn3)c2C)cc1	i	.	i	-3%
O=S1(=O)CCOC[C@H](Cc2ccccc2)N1Cc1ccc(Cl)cc1	i	18%	i	16µM*

Compound activity (PubChem BioAssay)
